# System: Plasmodium falciparum
# Experiment: GSK_TCMDC: Inhibition of Plasmodium falciparum 3D7 in whole red blood cells, using parasite LDH activity as an index of growth. Test compounds present at 2uM
# Assay type: functional
row,SMILES,Inhibition [%]
1,CN(CC(=O)Nc1cc(C(F)(F)F)ccc1-n1cncn1)Cc1ccc2ccccc2c1,98
2,Cl.NC1=NC2(CCCCC2)N(Cc2ccc(Cl)c(Cl)c2)C(N)=N1,86
3,CN(C(=O)c1ccc(Br)cc1)c1ccccc1[N+](=O)[O-],96
4,COc1ccc(NC(=O)Nc2cccc(-c3cccc(-c4nc5cc(F)ccc5[nH]4)c3)c2)cc1,99
5,CN(C)c1cc(NC(=O)Nc2ccc(SC(F)(F)F)cc2)c2ccccc2n1,100
6,CC(C)NCc1ccc(-c2cccc(-c3nc4ccccc4[nH]3)c2)cc1.O=C(O)C(F)(F)F,100
7,O=C(c1ccco1)N1CCN(c2ccc([N+](=O)[O-])c(NC3CC3)c2)CC1,100
8,COc1ccc2nccc([C@@H](O)CN3CCC(NCc4cc5cccc(OCc6ccccc6)c5[nH]4)CC3)c2c1,100
9,O=C(O)C(F)(F)F.O=c1cc(N2CCCNCC2)c(Cl)nn1Cc1ccc(NS(=O)(=O)c2ccc(Oc3ccccc3)cc2)cc1,98
10,COc1ccc(NC(=O)[C@H](Cc2ccccc2)Nc2cc(C)nc(NCCc3ccccc3OC)n2)cc1.O=C(O)C(F)(F)F,100
11,CCC1CCc2cc(N)cc(-c3nc4c(c(C)nn4CC)c(=O)[nH]3)c2O1 (stereo not given),86
12,CCOc1ccc(C(C)NC(=O)Cc2ccccc2F)cc1OCC (stereo not given),96
13,Cc1cccc2nc(-c3ccc(-c4ccc(CN5CCN(c6cnccn6)CC5)cc4)s3)[nH]c12.O=C(O)C(F)(F)F,94
14,O=C(/C=C/c1ccc(Cl)c(Cl)c1)NCCCCCN1CCCN(C(=O)Nc2cc(F)cc(F)c2)CC1,94
15,O=c1cc(NCCCN(Cc2cc3c(Cl)cc(Cl)cc3[nH]2)Cc2cc3c(Cl)cc(Cl)cc3[nH]2)[nH]c2ccccc12,87
16,Cc1nc2ccc(Nc3nccc(-c4c(-c5cccc(NC(=O)c6c(F)cccc6F)c5)nn5ccccc45)n3)cc2nc1C,91
17,COc1ccc2nc(N(CCCn3ccnc3)C(=O)C=Cc3cccs3)sc2c1.Cl,92
18,Cc1ccc(NC(=O)c2ccc(CN3CCCN(CC4CCCCC4)CC3)cc2)cc1.O=C(O)C(F)(F)F,93
19,CCc1nc(N)nc(N)c1-c1ccccc1,92
20,CCC(C)NC(=O)CN1CN(c2ccccc2)C2(CCN(C(=O)c3ccc4ccccc4c3)CC2)C1=O (stereo not given),95

row,SMILES,Inhibition [%]
1,Cl.Nc1c2ccccc2nc2cc([N+](=O)[O-])ccc12,98
2,S=c1nc(-c2ccccc2)n2ccsc2n1,95
3,COc1ccccc1CN1CCC(CNC(=O)c2cc(-c3cccc(C(F)(F)F)c3)cs2)C1.O=C(O)C(F)(F)F (stereo not given),84
4,CC1(C)NC(=N)N=C(NOCC=Cc2ccccc2)N1,98
5,Fc1ccc2c(NN=CC=Cc3ccccc3)ccnc2c1,100
6,Cc1cc2c(NC(=O)NC3CCN(Cc4ccc(Cl)c(Cl)c4)CC3)cccc2cn1.Cl,100
7,COc1ccc(Nc2nccc(-c3cccc(NC(=O)c4cc5cc(F)ccc5[nH]4)c3)n2)cc1,92
8,Cl.Oc1ccccc1CNCC12CC3CC(CC(C3)C1)C2,98
9,Cl.N#Cc1cccc(-c2ccc(C(=O)Nc3ccc4c(c3)CCN(C3CCC3)CC4)cn2)c1,96
10,CCCC[C@@H](C(=O)NCc1ccccc1C(F)(F)F)N1C(=O)CCC1C(=O)Nc1ccc([N+](=O)[O-])cc1 (stereo not given in full),94
11,O=C(NCCCCCN1CCC(c2c[nH]c3ccccc23)CC1)c1ccc(-c2ccccc2)nc1,87
12,NC1=NC2(CCCCC2)N(OCCCCCCN2C(=O)c3ccccc3C2=O)C(N)=N1,98
13,Cn1c(NC(=O)CCCCCNC(=O)c2ccc(O)c(-c3ccc(Cl)c(Cl)c3)c2)nc2ccccc21,100
14,COc1ccc(Cn2ccc3c4c(N)nc(N)nc4ccc32)cc1,100
15,Cc1ccc(C(=O)NC2CCN(CCNC(=O)Nc3cc(C)nc4ccccc34)CC2)cc1,98
16,C=CCN1C(=O)C(=Cc2cc(Br)ccc2O)SC1=Nc1ccccc1,96
17,O=C(NCc1ccc(F)cc1)Nc1cccc(-c2ccc(-c3nc4ccccc4[nH]3)cc2)c1,100
18,O=c1cc(NCCCNCc2cccc(Oc3ccccc3)c2)[nH]c2ccccc12,93
19,CCN1CCN(c2ccc(Nc3c4ccccc4nc4ccccc34)cc2)CC1,99
20,COC(=O)c1ccc2nc(-c3ccc(/C=C/C(=O)NCc4ccc(Cl)c(Cl)c4)cc3)[nH]c2c1,81

# System: Plasmodium falciparum
# Experiment: GSK_TCMDC: Inhibition of Plasmodium falciparum Dd2 in whole red blood cells, using parasite LDH activity as an index of growth. Test compounds present at 2uM
# Assay type: functional
row,SMILES,Inhibition [%]
1,CN(CC(=O)Nc1cc(C(F)(F)F)ccc1-n1cncn1)Cc1ccc2ccccc2c1,99
2,Cl.NC1=NC2(CCCCC2)N(Cc2ccc(Cl)c(Cl)c2)C(N)=N1,76
3,CN(C(=O)c1ccc(Br)cc1)c1ccccc1[N+](=O)[O-],0
4,COc1ccc(NC(=O)Nc2cccc(-c3cccc(-c4nc5cc(F)ccc5[nH]4)c3)c2)cc1,39
5,CN(C)c1cc(NC(=O)Nc2ccc(SC(F)(F)F)cc2)c2ccccc2n1,100
6,CC(C)NCc1ccc(-c2cccc(-c3nc4ccccc4[nH]3)c2)cc1.O=C(O)C(F)(F)F,34
7,O=C(c1ccco1)N1CCN(c2ccc([N+](=O)[O-])c(NC3CC3)c2)CC1,99
8,COc1ccc2nccc([C@@H](O)CN3CCC(NCc4cc5cccc(OCc6ccccc6)c5[nH]4)CC3)c2c1,40
9,O=C(O)C(F)(F)F.O=c1cc(N2CCCNCC2)c(Cl)nn1Cc1ccc(NS(=O)(=O)c2ccc(Oc3ccccc3)cc2)cc1,0
10,COc1ccc(NC(=O)[C@H](Cc2ccccc2)Nc2cc(C)nc(NCCc3ccccc3OC)n2)cc1.O=C(O)C(F)(F)F,83
11,CCC1CCc2cc(N)cc(-c3nc4c(c(C)nn4CC)c(=O)[nH]3)c2O1 (stereo not given),42
12,CCOc1ccc(C(C)NC(=O)Cc2ccccc2F)cc1OCC (stereo not given),44
13,Cc1cccc2nc(-c3ccc(-c4ccc(CN5CCN(c6cnccn6)CC5)cc4)s3)[nH]c12.O=C(O)C(F)(F)F,42
14,O=C(/C=C/c1ccc(Cl)c(Cl)c1)NCCCCCN1CCCN(C(=O)Nc2cc(F)cc(F)c2)CC1,1
15,O=c1cc(NCCCN(Cc2cc3c(Cl)cc(Cl)cc3[nH]2)Cc2cc3c(Cl)cc(Cl)cc3[nH]2)[nH]c2ccccc12,80
16,Cc1nc2ccc(Nc3nccc(-c4c(-c5cccc(NC(=O)c6c(F)cccc6F)c5)nn5ccccc45)n3)cc2nc1C,45
17,COc1ccc2nc(N(CCCn3ccnc3)C(=O)C=Cc3cccs3)sc2c1.Cl,26
18,Cc1ccc(NC(=O)c2ccc(CN3CCCN(CC4CCCCC4)CC3)cc2)cc1.O=C(O)C(F)(F)F,42
19,CCc1nc(N)nc(N)c1-c1ccccc1,1
20,CCC(C)NC(=O)CN1CN(c2ccccc2)C2(CCN(C(=O)c3ccc4ccccc4c3)CC2)C1=O (stereo not given),78

row,SMILES,Inhibition [%]
1,Cl.Nc1c2ccccc2nc2cc([N+](=O)[O-])ccc12,26
2,S=c1nc(-c2ccccc2)n2ccsc2n1,0
3,COc1ccccc1CN1CCC(CNC(=O)c2cc(-c3cccc(C(F)(F)F)c3)cs2)C1.O=C(O)C(F)(F)F (stereo not given),1
4,CC1(C)NC(=N)N=C(NOCC=Cc2ccccc2)N1,2
5,Fc1ccc2c(NN=CC=Cc3ccccc3)ccnc2c1,98
6,Cc1cc2c(NC(=O)NC3CCN(Cc4ccc(Cl)c(Cl)c4)CC3)cccc2cn1.Cl,41
7,COc1ccc(Nc2nccc(-c3cccc(NC(=O)c4cc5cc(F)ccc5[nH]4)c3)n2)cc1,37
8,Cl.Oc1ccccc1CNCC12CC3CC(CC(C3)C1)C2,99
9,Cl.N#Cc1cccc(-c2ccc(C(=O)Nc3ccc4c(c3)CCN(C3CCC3)CC4)cn2)c1,5
10,CCCC[C@@H](C(=O)NCc1ccccc1C(F)(F)F)N1C(=O)CCC1C(=O)Nc1ccc([N+](=O)[O-])cc1 (stereo not given in full),2
11,O=C(NCCCCCN1CCC(c2c[nH]c3ccccc23)CC1)c1ccc(-c2ccccc2)nc1,13
12,NC1=NC2(CCCCC2)N(OCCCCCCN2C(=O)c3ccccc3C2=O)C(N)=N1,16
13,Cn1c(NC(=O)CCCCCNC(=O)c2ccc(O)c(-c3ccc(Cl)c(Cl)c3)c2)nc2ccccc21,55
14,COc1ccc(Cn2ccc3c4c(N)nc(N)nc4ccc32)cc1,93
15,Cc1ccc(C(=O)NC2CCN(CCNC(=O)Nc3cc(C)nc4ccccc34)CC2)cc1,76
16,C=CCN1C(=O)C(=Cc2cc(Br)ccc2O)SC1=Nc1ccccc1,55
17,O=C(NCc1ccc(F)cc1)Nc1cccc(-c2ccc(-c3nc4ccccc4[nH]3)cc2)c1,49
18,O=c1cc(NCCCNCc2cccc(Oc3ccccc3)c2)[nH]c2ccccc12,67
19,CCN1CCN(c2ccc(Nc3c4ccccc4nc4ccccc34)cc2)CC1,100
20,COC(=O)c1ccc2nc(-c3ccc(/C=C/C(=O)NCc4ccc(Cl)c(Cl)c4)cc3)[nH]c2c1,3

# From ChEMBL document CHEMBL1157539, “Thousands of chemical starting points for antimalarial lead identification” (Nature, 2010)
